Measurements: PubChem BioAssay (NCATS)
Where “and” joins values, the source holds several entries; their conditions need not be identical. Identical values can stand only once. Unmarked numbers belong to inactive results. Inconclusive results are not listed. Where a call stands in place of a potency, no number is given. Calls of active or inactive are those of the source. Unless noted, calls follow the shape of the dose curve; as a rule, active = well fitted curve in the direction sought with a large enough effect; inconclusive = small, poorly fitted or top-dose-only effect, or another doubt; inactive = no such curve, though single readings can be large; an effect the other way counts as inactive or inconclusive.

What was measured:
[1] = qHTS Assay for Identifying Gametocytocidal Compounds (AID 743244); also: potency is read from the fitted curve at half-maximal effect;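 as to max response: actives lower the fluorescent signal which means gametocytes are killed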; details: P. falciparum 3D7 stage III-V gametocytes, alamarBlue, 72 h; max response: stronger effect = lower value
Summary of the method: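 Using 20,000 stage III–V 3D7 gametocytes per well, compounds were incubated 72 h under 37 °C/5% CO2. Viability was then assessed by 24 h alamarBlue reduction, measured fluorometrically at 525/598 nm.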

[2] = qHTS assay for measurement of the activity of small molecule inhibitors on Zika virus induced Caspase-3 activity in human iPSC derived neural progenitor cells (hNPCs) (AID 1224857); also: nearly all actives have a fitted effect of over 65% in size
Summary of the method: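 After overnight (16–20 h) culture at 350 cells/well, hNPCs get compound, then ZIKV 2 FFU/cell one hour later. Six hours on, Caspase-Glo 3/7 is added and luminescence measured.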

[3] = qHTS assay for measurement of the activity of small molecule inhibitors on Zika virus induced Caspase-3 activity in human astrocytoma cells (AID 1224859)
Summary of the method: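 Inhibition of Zika-induced caspase-3/7 activity: SNB-19 cells, 1 h compound pretreatment, ZIKV 2 FFU/cell for 6 h at 37 C, Caspase-Glo luminescence read-out.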

[4] = qHTS assay to identify small molecule inhibitors of chordoma cells - UCH-1 (AID 1259355); also: nearly all actives have a fitted effect of over 55% in size; also: potency is read from the fitted curve at half-maximal effect; series mostly up to about 46 µM
Summary of the method: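 Screening used approved and investigational drugs in 15-point titration against 800 seeded cells per well. A fixed combination of auranofin with camptothecin, doxorubicin, rubitecan and topotecan followed compound addition, and growth was scored by CellTiter-Glo after 48hr.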

[5] = qHTS assay to identify small molecule inhibitors of chordoma cells - UCH-2 (AID 1259356); also: potency is read from the fitted curve at half-maximal effect
[6] = Natriuretic polypeptide receptor (hNpr1) antagonism - Pilot counterscreen GloSensor control cell line (AID 1347045; calls by dose curve; also: potency is read from the fitted curve at half-maximal effect)
Summary of the method: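 HEK293 cGMP-sensor cells; 2% GloSensor reagent 2 h RT; LOPAC compounds in 1:5 titrations 30-50 min; 50 uM SNP 20 min; luminescence pre-read and post-read.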

[7] = target: Atrial natriuretic peptide receptor 1 (Homo sapiens) (UniProt P16066); test: Natriuretic polypeptide receptor (hNpr1) antagonism - Pilot screen (AID 1347049; calls by dose curve;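 also: agonist-evoked cGMP luminescence read 20 min after hNppA addition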; also: potency is read from the fitted curve at half-maximal effect)
Summary of the method: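 cGMP-sensor HEK293/hNpr1 cells, 1500/well, plated overnight at 37C. 2% GloSensor reagent, 2 h RT. Compound (23 nL pin transfer) 30 min RT, baseline luminescence pre-read. 0.1 nM hNppA, 20 min RT, post-read.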

[8] = P-glycoprotein substrates identified in KB-8-5-11 adenocarcinoma cell line, qHTS therapeutic library screen (AID 1346987); also: nearly all actives have a fitted effect of over 65% in size; also: potency is read from the fitted curve at half-maximal effect
Summary of the method: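 In this qHTS, P-gp-rich KB-8-5-11 cells received library compounds across a concentration range. Viability was quantified by luminescence after 72 h at 37 degree C.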

[9] = qHTS assay for cell viability of HEK293 cells (AID 743288); details: ATP luminescence (CellTiter-Glo), 18 h; max response: stronger effect = lower value; also: nearly all actives have a fitted effect of over 50% in size; also: potency is read from the fitted curve at half-maximal effect
Summary of the method: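 Readout is luciferase-coupled ATP content (CellTiter-Glo luminescence, 30 min room temperature) as a measure of metabolically competent cells. Parental HEK293 cells were plated 5 h or more before compound addition, then treated 18 h at 37 C.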

Chain of Atrial natriuretic peptide receptor 1 (Homo sapiens) (P16066 whole entry, looked up): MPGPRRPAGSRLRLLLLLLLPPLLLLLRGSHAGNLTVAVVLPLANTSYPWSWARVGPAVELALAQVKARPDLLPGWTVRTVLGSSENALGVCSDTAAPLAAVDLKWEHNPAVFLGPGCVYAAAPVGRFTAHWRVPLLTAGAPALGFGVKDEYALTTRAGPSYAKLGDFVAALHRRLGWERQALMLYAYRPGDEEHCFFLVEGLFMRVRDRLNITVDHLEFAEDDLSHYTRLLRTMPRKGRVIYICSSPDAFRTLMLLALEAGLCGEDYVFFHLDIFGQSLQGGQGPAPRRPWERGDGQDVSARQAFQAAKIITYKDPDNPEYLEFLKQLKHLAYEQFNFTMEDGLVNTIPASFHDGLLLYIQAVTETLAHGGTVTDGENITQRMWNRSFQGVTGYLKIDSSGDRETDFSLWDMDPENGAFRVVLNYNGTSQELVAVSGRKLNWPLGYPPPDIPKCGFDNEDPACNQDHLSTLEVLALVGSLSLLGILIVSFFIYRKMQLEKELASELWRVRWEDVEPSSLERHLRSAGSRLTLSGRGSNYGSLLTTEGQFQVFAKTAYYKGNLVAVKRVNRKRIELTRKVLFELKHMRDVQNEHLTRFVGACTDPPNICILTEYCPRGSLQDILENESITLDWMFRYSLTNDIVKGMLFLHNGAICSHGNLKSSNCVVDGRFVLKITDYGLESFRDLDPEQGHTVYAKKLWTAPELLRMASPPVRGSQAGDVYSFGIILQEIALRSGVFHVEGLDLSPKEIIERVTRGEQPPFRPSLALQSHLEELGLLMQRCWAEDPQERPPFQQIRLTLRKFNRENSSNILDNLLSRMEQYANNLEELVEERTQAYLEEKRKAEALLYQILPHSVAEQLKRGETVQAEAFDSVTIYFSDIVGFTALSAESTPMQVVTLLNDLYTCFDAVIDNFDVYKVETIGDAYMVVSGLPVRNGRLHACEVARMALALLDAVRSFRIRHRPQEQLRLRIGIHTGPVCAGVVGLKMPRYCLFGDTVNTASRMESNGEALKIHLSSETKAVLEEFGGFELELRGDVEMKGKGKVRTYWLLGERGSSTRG

| Structure (SMILES) | max response [1] | outcome [2] | outcome [3] | Potency [4] | Potency [5] | Potency [6] | Potency [7] | Potency [8] | Potency [9] | Potency [1] | max response [9] |
| --- | --- | --- | --- | --- | --- | --- | --- | --- | --- | --- | --- |
| COc1ccc2c(c1OC)C(=O)O[C@@H]2[C@H]1c2c(cc3c(c2OC)OCO3)CCN1C | -4.58% and 10.4% | inactive | inactive | inactive | inactive | inactive | inactive |  |  |  |  |
| CN(C)C(=O)Oc1cccc([N+](C)(C)C)c1 | 5.44% and 20.8% | inactive | inactive | inactive | inactive |  |  | inactive |  |  |  |
| Nc1nc(N)c2nc(-c3ccccc3)c(N)nc2n1 | -2.09% and -8.78% | inactive | inactive | inactive | inactive | inactive |  | inactive | 31.6 µM (active) |  |  |
| CCOC(=O)C1=C(C)NC(C)=C(C(=O)OC)C1c1cccc([N+](=O)[O-])c1 (configuration not stated) | 5.7% | inactive | inactive | inactive | inactive | inactive |  |  |  |  |  |
| CCCCNc1c(C(=O)OCC)c(C)nc2c1cnn2CC | -2.63% and 24% | inactive | inactive | inactive | inactive | inactive | inactive |  |  |  |  |
| CC(C)NCC(O)c1cc(O)cc(O)c1 (configuration not stated) | 4.9% and 20.6% | inactive | inactive | inactive | inactive | inactive |  |  |  |  |  |
| CC(C)(C)c1ccc(C(=O)CCCN2CCC(OC(c3ccccc3)c3ccccc3)CC2)cc1 |  | inactive | inactive | 15.8 µM (active) | inactive |  | inactive | 20.6 µM (active) |  |  |  |
| C[n+]1cc2c3c(ccc2c2ccc4cc5c(cc4c21)OCO5)OCO3 |  | inactive | inactive | 12.6 µM (active) | 13 µM (active) | 2.07 µM (active) | 4.78 µM (active) |  |  | 3.16 µM (active) |  |
| Cc1nc2sccn2c(=O)c1CCN1CCC(=C(c2ccc(F)cc2)c2ccc(F)cc2)CC1 | -7.25% and 26.8% | inactive | inactive | inactive | inactive |  |  |  |  |  |  |
| CC(=O)Nc1nnc(S(N)(=O)=O)s1 | 9.9% and 9.69% | inactive | inactive | inactive | inactive | inactive |  | inactive |  |  | -6.47% |
| Fc1ccc(C(c2ccc(F)cc2)N2CCN(C/C=C/c3ccccc3)CC2)cc1 | 16.8% and 11% | inactive | inactive | inactive |  | inactive |  |  |  |  |  |
| CC1=C(C)C(=O)C(CCCCC#CCCCC#CCO)=C(C)C1=O |  | inactive | inactive | inactive | inactive |  | inactive |  |  | 14.1 µM (active) |  |
| C[N+](C)(C)CCCCCCCCCC[N+](C)(C)C |  | inactive | inactive | inactive | inactive | inactive |  |  |  |  |  |
| C#CCN(C)CCCOc1ccc(Cl)cc1Cl | -2.39% and 17.1% | inactive | inactive | inactive | inactive | inactive | inactive |  |  |  |  |
| CCN(CC)CCOCCOC(=O)C1(c2ccccc2)CCCC1 |  | inactive | inactive | inactive | inactive | inactive | inactive |  |  |  |  |
| CCCCOCCOCCOCc1cc2c(cc1CCC)OCO2 | 3.05% | inactive | inactive | inactive | inactive |  |  | inactive |  |  | -11.4% and -13.4% |
| OC(CCN1CCCCC1)(c1ccccc1)C1CCCCC1 (configuration not stated) | -12% and 9.84% | inactive | inactive | inactive | inactive |  | inactive | inactive |  |  |  |
| CSc1ccc(C(=O)c2[nH]c(=O)[nH]c2C)cc1 | 9.34% and 5.87% | inactive | inactive | inactive | inactive | inactive | inactive |  |  |  |  |
| COc1ccc(CCN(C)CCCC(C#N)(c2cc(OC)c(OC)c(OC)c2)C(C)C)cc1OC (configuration not stated) | 12.4% and 4.11% | inactive | inactive | inactive | inactive | inactive | inactive |  |  |  |  |
| CN(C)CCN(Cc1cccs1)c1ccccn1 | -13% and 5.58% | inactive | inactive | inactive | inactive | inactive | inactive |  |  |  |  |
| CCN(CC)CC(=O)Nc1c(C)cccc1C | 0.639% and 6.44% | inactive | inactive | inactive | inactive | inactive |  | inactive |  |  |  |
| CN(C)C(=O)Oc1ccc[n+](C)c1 | -5.59% and 6.64% | inactive | inactive | inactive | inactive | inactive |  |  |  |  |  |
| N[C@@H](COP(=O)(O)O)C(=O)O | -4.33% and 12% | inactive | inactive | inactive | inactive | inactive |  | inactive |  |  |  |
| C[C@]12CCC(=O)C=C1CC[C@@H]1[C@@H]2CC[C@@]2(C)[C@H]1CC[C@]2(O)C(=O)CO | -4.53% and -8.22% | inactive | inactive | inactive | inactive | inactive | inactive |  |  |  |  |
| COCCCC/C(=N\OCCN)c1ccc(C(F)(F)F)cc1 | 20.1% | inactive | inactive | inactive |  |  | inactive |  |  |  |  |
